Assay results reported in PubChem BioAssay (Tox21).
A number with no mark means an inactive call. Records with an inconclusive call do not appear. Entries that show only a call come without a potency. Active and inactive are the calls of the source. Unless noted, calls come from the whole dose curve; as a rule, active = well fitted curve in the direction sought with a large enough effect in the repeat runs; inconclusive = weak or mixed curves; inactive = no such curve, though single readings can be large; an effect the other way counts as inactive or inconclusive.

How the values were obtained:
[1] = molecular target: Thyrotropin receptor (Homo sapiens) (UniProt P16473); test: qHTS assay to identify small molecule antagonists of the thyroid stimulating hormone receptor (TSHR) signaling pathway (AID 1259385; calls by dose curve; note: nearly all actives have a fitted effect of over 20% in size)
Method in brief: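 Antagonist mode: compound-treated TSHR-expressing HEK293 cells were stimulated with 1.5 ng/mL TSH (final) in presence of Ro20-1724 for 30 min at RT. HTRF cAMP detection after 1 h; each compound tested at 15 concentrations, triplicate.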

[2] = qHTS assay to identify small molecule agonists of the estrogen receptor alpha (ER-alpha) signaling pathway in the presence of an antagonist - cell viability counter screen (AID 1259386);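 note: cells exposed to compounds for 22 h at 37 °C before the viability read; nearly all actives have a fitted effect of over 30% in size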; note: potency is the fitted concentration of half-maximal effect
Method in brief: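 In this counter screen, compound effects on VM7Luc4E2 viability were tested in the presence of the antagonist ICI-182,780 at 10.0nM final. Compounds were dosed at 15 concentrations, exposure lasted 22hr, and the CellTiter-Fluor signal was read.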

[3] = molecular target: Progesterone receptor (Homo sapiens) (UniProt P06401); test: qHTS assay to identify small molecule agonists of the progesterone receptor (PR) signaling pathway (AID 1346784; calls by dose curve; note: nearly all actives have a fitted effect of over 30% in size)
Method in brief: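 PR-UAS-bla HEK 293T cells (beta-lactamase reporter under UAS) in 2% charcoal-stripped FBS, dosed with 23 nL compound after 6 hr, incubated 16hr at 37C. LiveBLAzer B/G FRET substrate added, fluorescence read after 2 hours.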

[4] = molecular target: Progesterone receptor (Homo sapiens) (UniProt P06401); test: qHTS assay to identify small molecule antagonists of the progesterone receptor (PR) signaling pathway (AID 1346795; active = well fitted inhibition curve with a large enough effect in the signal ratio in the repeat runs, not every such curve was filed as active; the % refers to the signal ratio)
Method in brief: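 PR-UAS-bla HEK293T cells with beta-lactamase reporter under UAS control, in 2% charcoal-stripped FBS, treated with compounds plus 1 nM promegestone (R5020, final) for 16 hr at 37C. Read-out: FRET beta-lactamase substrate fluorescence after 2 hr at room temperature.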

[5] = qHTS assay to identify small molecule antagonists of the progesterone receptor (PR) signaling pathway - cell viability counter screen (AID 1346798); note: series mostly up to about 92 µM; nearly all actives have a fitted effect of over 50% in size
Method in brief: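 PR-UAS-bla HEK293T cells, 3,000/well in 2% charcoal-stripped FBS medium, dosed with compounds plus R5020 agonist and incubated 16 h at 37C. Viability then measured in the same wells by CellTiter-Glo luminescence after 30 min at RT.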

[6] = qHTS assay to identify small molecule agonists of the progesterone receptor (PR) signaling pathway - cell viability counter screen (AID 1346799; calls by dose curve; note: nearly all actives have a fitted effect of over 45% in size)
Method in brief: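 Counter screen in the PR-UAS-bla HEK293T wells (2% charcoal-stripped FBS, 16 h compound exposure at 37 C) after the bla read. CellTiter-Glo added, 30 min at room temperature, luminescence read as cell viability.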

[7] = qHTS assay to identify small molecule agonists of the TGF-beta/Smad signaling pathway - cell viability counter screen (AID 1346829); note: top concentration of the series differs between compounds; nearly all actives have a fitted effect of over 45% in size
Method in brief: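 Tox21 qHTS format: SBE-bla HEK 293T cells treated with DMSO-dissolved compounds for 5 hr; CellTiter-Glo luminescence after 30 min at room temperature.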

[8] = qHTS assay to identify small molecule agonists of the TGF-beta/Smad signaling pathway (AID 1346859; active = well fitted activation curve with a large enough effect in the signal ratio in the repeat runs, not every such curve was filed as active; the % refers to the signal ratio; note: series mostly up to about 77 µM)
Method in brief: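 SBE-bla HEK293T cells plated overnight, then compound exposure for 5 h at 37 C. Beta-lactamase reporter read with LiveBLAzer B/G FRET substrate after 2 h at room temperature, fluorescence at 405 nm excitation, 460/530 nm emission.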

[9] = molecular target: Thyrotropin-releasing hormone receptor (Homo sapiens) (UniProt P34981); test: qHTS assay to identify small molecule antagonists of the thyrotropin-releasing hormone receptor (TRHR) signaling pathway (AID 1346877; active = well fitted inhibition curve with a large enough effect in the repeat runs, not every such curve was filed as active; note: series mostly up to about 51 µM)
Method in brief: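 Kinetic fluorescence (3 min, 1 s resolution) following stimulation with TRH at 1 nM final; HEK293 cells bearing human TRHR; 5 min compound preincubation at RT; concentration-response over 15 points, triplicates.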

[10] = molecular target: Thyrotropin-releasing hormone receptor (Homo sapiens) (UniProt P34981); test: qHTS assay to identify small molecule agonists of the thyrotropin-releasing hormone receptor (TRHR) signaling pathway (AID 1346891; calls by dose curve; note: series mostly up to about 58 µM)
Method in brief: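 HEK293 cells expressing TRHR plated 18 h at 37 C/5% CO2, calcium dye-loaded 2 h at 37 C, then compound added (agonist mode); kinetic calcium fluorescence read 3 min at 1 s intervals; 15 concentrations in triplicate.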

[11] = Human pregnane X receptor (PXR) small molecule agonists, qHTS cell viability counter screen (AID 1346977); note: nearly all actives have a fitted effect of over 50% in size
Method in brief: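 PXR-Luc HepG2 cells (2,000/well, 5% charcoal-stripped FBS) preincubated 5 hr, then exposed to compounds 24 hr at 37 C. Viability read in the same wells by CellTiter-Fluor fluorescence, reagent added at 23 hr, 1 hr incubation.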

[12] = Caspase-3/7 induction in HepG2 cells by small molecules, qHTS assay (AID 1346978); note: nearly all actives have a fitted effect of over 15% in size
Method in brief: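 Caspase-3/7 induction was measured by Caspase-Glo 3/7 luminescence (30 min, room temperature) after a 17 hr compound exposure of wild-type HepG2 cells seeded at 2,000 per well and pre-incubated 5 hr.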

[13] = Caspase-3/7 induction in HepG2 cells by small molecules, qHTS cell viability counter screen (AID 1346981); note: nearly all actives have a fitted effect of over 30% in size; note: potency is the fitted concentration of half-maximal effect
Method in brief: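 In this quantitative HTS counter screen, compounds delivered in DMSO were left on unmodified HepG2 cells for 16 hr at 37 C. Viability was then determined fluorometrically with CellTiter-Fluor, in parallel with caspase-3/7 induction in the same wells.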

[14] = molecular target: Nuclear receptor subfamily 1 group I member 2 (Homo sapiens) (UniProt O75469); test: Human pregnane X receptor (PXR) small molecule agonists, qHTS assay (AID 1346982); note: nearly all actives have a fitted effect of over 35% in size; note: potency is the fitted concentration of half-maximal effect
Method in brief: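 Reporter HepG2 cells expressing PXR-Luc are cultured in charcoal-stripped FBS (5%), treated with compounds for 24 hr at 37 C, and assayed by ONE-Glo luminescence after 30 min at room temperature.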

[15] = qHTS assay to identify small molecule antagonists of the TGF-beta/Smad signaling pathway - cell viability counter screen (AID 1346824); note: nearly all actives have a fitted effect of over 50% in size
Method in brief: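 Cytotoxicity counter-screen run in the same wells as the beta-lactamase Smad reporter read: CellTiter-Glo luminescence after 30 min at room temperature. HEK 293T SBE-bla cells had 5 hr compound exposure at 37 C with TGF-beta1 (0.25 ng/mL stock).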

[16] = Caspase-3/7 induction in CHO-K1 cells by small molecules, qHTS cell viability counter screen (AID 1346979); note: nearly all actives have a fitted effect of over 35% in size; note: potency is the fitted concentration of half-maximal effect
Method in brief: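 Wild-type CHO-K1 cells (1,500/well) treated with compound after 5 h plating; after 16 h at 37C, viability read as CellTiter-Fluor fluorescence following 1 h reagent incubation, in the same wells as the caspase read.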

[17] = Caspase-3/7 induction in CHO-K1 cells by small molecules, qHTS assay (AID 1346980); note: nearly all actives have a fitted effect of over 15% in size
Method in brief: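 Luminescent Caspase-Glo 3/7 read (30min, room temperature) quantified apoptosis induction. Cells were wild-type CHO-K1, treated with compound for 17hr at 37 C and 5% CO2.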

[18] = molecular target: Nuclear receptor subfamily 1 group I member 2 (Rattus norvegicus) (UniProt Q9R1A7); test: Rat pregnane X receptor (rPXR) activation by small molecules, qHTS assay (AID 1346983); conditions: rPXR luciferase reporter cells, One-Glo luminescence, 24 h; max activation: active compounds read high; note: nearly all actives have a fitted effect of over 20% in size
Method in brief: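 Luminescent readout (One-Glo luciferase, 30 min room temperature) followed 24 hr compound treatment at 37 C of rPXR cells plated 2,000 per well and preincubated 5hr; qHTS format with compounds delivered in DMSO.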

[19] = molecular target: Nuclear receptor subfamily 1 group I member 2 (Homo sapiens) (UniProt O75469); test: CYP3A4 induction through human pregnane X receptor (PXR) by small molecules, qHTS assay (AID 1346984); note: nearly all actives have a fitted effect of over 40% in size
Method in brief: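 Induction measured in HepG2-based DPX-2 cells co-expressing human PXR and a CYP3A4 promoter-driven luciferase. After a 24-hour compound exposure, cells received CYP3A4 luciferin substrate at 3uM final for 3 hours, and light output was then recorded.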

[20] = molecular target: Nuclear receptor subfamily 1 group I member 2 (Homo sapiens) (UniProt O75469); test: Human pregnane X receptor (PXR) activation by small molecules, qHTS assay (AID 1346985); note: nearly all actives have a fitted effect of over 40% in size
Method in brief: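 DPX-2 cells (HepG2 co-transfected with a PXR response element and a CYP3A4-promoter luciferase construct) were seeded at 2,000 per well, rested 5 hr at 37C, then exposed to DMSO-dissolved compounds for 24 hr. Activation was read as luciferase luminescence.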

Chain of Nuclear receptor subfamily 1 group I member 2 (Homo sapiens) (O75469 whole entry, looked up): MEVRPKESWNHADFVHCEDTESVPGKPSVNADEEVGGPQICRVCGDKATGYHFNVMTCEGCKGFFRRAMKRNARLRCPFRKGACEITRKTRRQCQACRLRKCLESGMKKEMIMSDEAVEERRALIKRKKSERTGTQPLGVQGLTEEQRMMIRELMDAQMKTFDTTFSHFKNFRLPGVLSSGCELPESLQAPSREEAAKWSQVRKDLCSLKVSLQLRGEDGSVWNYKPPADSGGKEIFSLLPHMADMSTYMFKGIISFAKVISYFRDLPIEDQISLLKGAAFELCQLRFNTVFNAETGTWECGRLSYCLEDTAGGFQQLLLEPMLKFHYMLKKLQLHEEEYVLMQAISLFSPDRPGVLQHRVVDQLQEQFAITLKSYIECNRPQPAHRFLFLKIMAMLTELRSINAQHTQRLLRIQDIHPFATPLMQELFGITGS
Chain of Thyrotropin-releasing hormone receptor (Homo sapiens) (P34981 whole entry, looked up): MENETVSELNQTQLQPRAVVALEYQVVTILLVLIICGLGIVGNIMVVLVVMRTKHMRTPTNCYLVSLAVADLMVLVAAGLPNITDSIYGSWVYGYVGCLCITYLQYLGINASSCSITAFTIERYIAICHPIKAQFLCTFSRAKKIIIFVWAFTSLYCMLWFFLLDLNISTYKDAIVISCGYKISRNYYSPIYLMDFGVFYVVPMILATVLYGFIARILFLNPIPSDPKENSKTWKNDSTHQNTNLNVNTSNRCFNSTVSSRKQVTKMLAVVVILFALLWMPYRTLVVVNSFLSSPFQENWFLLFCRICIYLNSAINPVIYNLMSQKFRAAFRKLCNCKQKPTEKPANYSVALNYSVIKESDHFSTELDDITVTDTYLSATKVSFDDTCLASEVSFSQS
Chain of Progesterone receptor (Homo sapiens) (P06401 whole entry, looked up): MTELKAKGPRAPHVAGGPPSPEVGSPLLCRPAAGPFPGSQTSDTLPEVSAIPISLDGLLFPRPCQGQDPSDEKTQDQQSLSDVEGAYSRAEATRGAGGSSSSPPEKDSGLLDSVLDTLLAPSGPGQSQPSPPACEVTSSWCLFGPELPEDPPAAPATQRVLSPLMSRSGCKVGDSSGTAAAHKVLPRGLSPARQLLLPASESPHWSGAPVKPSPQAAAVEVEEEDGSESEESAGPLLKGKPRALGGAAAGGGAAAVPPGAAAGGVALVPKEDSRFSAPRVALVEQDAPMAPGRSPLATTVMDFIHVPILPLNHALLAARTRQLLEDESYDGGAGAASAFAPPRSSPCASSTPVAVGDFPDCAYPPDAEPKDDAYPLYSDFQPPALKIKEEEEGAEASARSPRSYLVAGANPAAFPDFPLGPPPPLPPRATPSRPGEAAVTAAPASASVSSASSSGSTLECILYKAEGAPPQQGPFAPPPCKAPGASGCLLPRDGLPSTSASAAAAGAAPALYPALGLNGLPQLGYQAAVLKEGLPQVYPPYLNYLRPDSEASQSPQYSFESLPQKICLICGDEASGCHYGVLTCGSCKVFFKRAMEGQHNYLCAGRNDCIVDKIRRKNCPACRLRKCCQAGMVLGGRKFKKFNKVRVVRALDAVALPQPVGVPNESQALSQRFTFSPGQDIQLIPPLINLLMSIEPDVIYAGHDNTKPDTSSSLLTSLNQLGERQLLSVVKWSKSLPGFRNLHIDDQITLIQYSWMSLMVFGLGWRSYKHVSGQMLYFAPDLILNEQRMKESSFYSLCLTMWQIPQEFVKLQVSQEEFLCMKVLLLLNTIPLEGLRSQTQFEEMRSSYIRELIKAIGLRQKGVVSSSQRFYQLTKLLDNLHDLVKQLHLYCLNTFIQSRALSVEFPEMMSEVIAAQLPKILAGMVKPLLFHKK
Chain of Thyrotropin receptor (Homo sapiens) (P16473 whole entry, looked up): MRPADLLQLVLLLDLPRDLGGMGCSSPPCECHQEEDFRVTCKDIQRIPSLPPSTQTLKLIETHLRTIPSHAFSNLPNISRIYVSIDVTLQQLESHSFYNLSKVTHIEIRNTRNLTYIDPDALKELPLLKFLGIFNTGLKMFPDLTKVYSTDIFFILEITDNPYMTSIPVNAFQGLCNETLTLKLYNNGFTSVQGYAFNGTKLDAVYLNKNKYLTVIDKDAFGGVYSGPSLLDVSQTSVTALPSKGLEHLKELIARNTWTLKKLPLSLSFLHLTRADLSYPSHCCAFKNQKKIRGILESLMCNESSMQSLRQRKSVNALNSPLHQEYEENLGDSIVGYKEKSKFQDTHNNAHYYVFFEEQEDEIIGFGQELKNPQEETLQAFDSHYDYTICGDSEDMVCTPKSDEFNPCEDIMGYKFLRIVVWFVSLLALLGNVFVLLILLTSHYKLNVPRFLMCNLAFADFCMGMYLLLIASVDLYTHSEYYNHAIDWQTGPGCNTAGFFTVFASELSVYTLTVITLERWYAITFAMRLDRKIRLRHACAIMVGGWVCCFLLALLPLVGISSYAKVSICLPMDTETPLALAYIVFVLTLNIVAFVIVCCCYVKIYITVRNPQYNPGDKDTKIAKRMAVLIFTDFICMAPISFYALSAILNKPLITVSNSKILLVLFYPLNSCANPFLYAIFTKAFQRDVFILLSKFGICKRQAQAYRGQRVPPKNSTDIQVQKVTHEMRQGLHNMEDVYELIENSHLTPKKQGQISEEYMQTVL
Chain of Nuclear receptor subfamily 1 group I member 2 (Rattus norvegicus) (Q9R1A7 whole entry, looked up): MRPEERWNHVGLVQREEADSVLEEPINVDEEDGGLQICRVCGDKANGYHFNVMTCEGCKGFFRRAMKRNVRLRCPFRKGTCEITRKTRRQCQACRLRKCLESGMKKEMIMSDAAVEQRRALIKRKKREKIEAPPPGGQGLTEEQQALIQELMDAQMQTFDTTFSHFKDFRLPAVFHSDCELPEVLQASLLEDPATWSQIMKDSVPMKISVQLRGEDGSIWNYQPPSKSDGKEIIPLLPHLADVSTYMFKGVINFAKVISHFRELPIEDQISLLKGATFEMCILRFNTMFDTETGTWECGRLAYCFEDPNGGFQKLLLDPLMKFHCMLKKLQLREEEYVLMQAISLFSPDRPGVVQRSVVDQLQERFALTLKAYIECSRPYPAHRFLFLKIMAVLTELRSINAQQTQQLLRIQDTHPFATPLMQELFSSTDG

Row | Compound | Potency [1] | Potency [2] | Potency [3] | Potency [4] | Potency [5] | Potency [6] | outcome [7] | outcome [8] | outcome [9] | outcome [10] | Potency [11] | Potency [12] | Potency [13] | Potency [14] | outcome [15] | Potency [16] | Potency [17] | max activation [18] [%] | Potency [19] | Potency [20]
1 | CC(C)(C)c1ccc(CCC=O)cc1 | inactive | inactive | inactive | inactive | inactive | inactive | inactive | inactive | inactive | inactive | inactive | inactive | inactive | inactive |  |  |  |  |  | 
2 | O=c1[nH]nc(-c2ccc([N+](=O)[O-])o2)o1 | inactive | 54.5 µM (active) | inactive | inactive | inactive | inactive | inactive | inactive | inactive | inactive |  |  | 54.5 µM (active) | 61.1 µM (active) | inactive | 61.1 µM (active) | inactive |  |  | 
3 | NC(=O)c1cc[n+](CC2=C(C(=O)[O-])N3C(=O)[C@@H](NC(=O)Cc4cccs4)[C@H]3SC2)cc1 | inactive | inactive | inactive | inactive | inactive | inactive |  |  |  |  | inactive | inactive | inactive | inactive | inactive | inactive |  | -2.94 | inactive | inactive
4 | Cc1ccc(S(=O)(=O)NC(=O)NC2CCCC2)cc1 | inactive | inactive | inactive | inactive | inactive |  | inactive | inactive | inactive | inactive | inactive |  | inactive | inactive | inactive | inactive | inactive | -4.06 | inactive | inactive
5 | O=C(Cl)c1ccc(F)c(Cl)c1 | inactive | inactive | inactive | inactive | inactive |  | inactive | inactive | inactive | inactive | inactive | inactive |  | inactive |  |  | inactive |  |  | 
6 | C=C(C)C(=O)OCCCCCCCCCCOC(=O)C(=C)C | inactive | inactive | inactive | inactive |  | inactive |  |  |  | inactive | inactive | inactive | inactive | inactive | inactive | inactive | inactive |  |  | 
7 | CCCCCCCCCCCCSC#N | inactive | inactive | inactive | inactive |  | inactive | inactive | inactive |  |  | inactive | inactive | inactive | inactive | inactive | inactive | inactive |  |  | 
8 | CCCCOC(=O)C(C)Oc1ccc(Oc2ccc(C(F)(F)F)cn2)cc1 (stereo not given) | inactive | inactive | inactive | inactive |  | inactive | inactive |  |  |  | inactive | inactive | inactive | inactive |  |  | inactive |  |  | 
9 | C/C(=C(\CCO)SS/C(CCO)=C(\C)N(C=O)Cc1cnc(C)nc1N)N(C=O)Cc1cnc(C)nc1N | inactive | inactive | inactive | inactive |  | inactive | inactive |  | inactive | inactive |  | inactive | inactive | inactive | inactive | inactive | inactive | -1.12 | inactive | inactive
10 | C=C[Si](OCC)(OCC)OCC | inactive | inactive | inactive | inactive |  | inactive | inactive | inactive | inactive | inactive | inactive | inactive | inactive |  | inactive | inactive | inactive |  |  | 
